Hits are enriched below; roughly 2.5% of the tested compounds scored in any of these assays.
H9c2 TAG inh – inhibitors of triacylglycerol accumulation, primary screen, cell-based, uHTS, fluorescence, H9c2; AID 651582, 2012; inhibition, % at 12.5 µM; 0.66% of 230,000 active; H9c2 cells, Nile Red lipid (TAG) fluorescence; cells loaded with 200 µM oleic acid;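 active = pattern-corrected inhibition of lipid staining of at least 50% with the nuclear-stain viability signal not falling by more than 50%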;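 also: 0% = DMSO wells and 100% = triacsin C control wells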
SKN-1 block – suppressors of acrylamide-induced Pgst-4::GFP reporter in worms, primary screen, SKN-1 inhibitor project, whole organism, uHTS, GFP/RFP fluorescence ratio, strain VP596. C. elegans VP596 Pgst-4::GFP/RFP ratio, 24 h. inhibition, % at 21.8 µM. 0.49% of 360,000 active;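 active = interference check ratio from 0.5 to 1.5 plus GFP to RFP signal ratio inhibition reaching or exceeding a fixed threshold, cut at about 30% in these data, passing the limit was not always enough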
iPSC survival up – enhancers of single-cell hiPSC survival, primary screen, ATPlite luminescence | 0.044% of 360,000 active | survival enhancement, % at 20 µM | 100% = ROCK inhibitor wells, 0% = DMSO; in the data active = survival enhancement above about 18%;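 also: cells exposed to compounds for 16 hours before the ATP read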
CRFBP-R2 block – antagonists of CRF-BP/CRF-R2 complex, primary screen, cell-based, HEK293, calcium dye fluorescence, uHTS. CRF-induced calcium fluorescence. inhibition, % at 11.8 µM. 0.59% of 350,000 active. AID 588475, 2011;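 active = inhibition of the ligand-induced calcium signal above about 50% at the single tested concentration, limit read from the data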
CRFBP-R2 agonist – agonists of CRF-BP/CRF-R2 complex, primary screen, cell-based, HEK293, calcium dye fluorescence, uHTS. calcium dye fluorescence (FLIPR); percent of saturating CRF peptide response. CRF-binding protein / CRF receptor 2 complex (human). activation, % at 13.2 µM. 0.46% of 350,000 active;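 active = activation of at least 50%, plus an integration ratio under a set limit after plate pattern correction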;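 also: plate controls were neutral control wells without compound for no effect and CRF at EC100 for full effect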
H9c2 protect – cardioprotection against H2O2-induced cell death, primary screen, uHTS, H9c2 cells, ATPLite luminescence. H9c2 cardiomyocytes, H2O2 injury protection, 2 h. 0.63% of 360,000 active. protection from H2O2 cell death, % at 20 µM;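 active = compounds giving at least 50% protection of heart cells from peroxide-induced death in the single-dose screen, raw or plate-pattern-corrected value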;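 also: 0% = DMSO wells with peroxide and 100% = DMSO wells without peroxide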
TAG conf – triacylglycerol accumulation inhibitors, retest, confirmation, cell-based, single concentration, Nile Red fluorescence, H9c2. inhibition, % at 12.5 µM. 71% of 990 active. AID 651629, 2012. H9c2 lipid accumulation; cells loaded with 200 µM oleic acid. shares compounds with H9c2 TAG inh;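 active = mean inhibition across replicates of 40% or more; inactive = mean inhibition below 40%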;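 also: plate controls were DMSO only wells for no effect and Triacsin C treated wells for full effect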
Starred values were filed as active, the others as inactive; · = no result shown.

SMILES	H9c2 TAG inh	SKN-1 block	iPSC survival up	CRFBP-R2 block	CRFBP-R2 agonist	H9c2 protect	TAG conf
c1ccc(Nc2nc(N3CCNCC3)nc(N3CCOCC3)n2)cc1	87.7*	2.8	-3.0	-30.3	4.6	1.1	34.8
O=S(=O)(c1cccc2nsnc12)N1CCCC1	·	-5.4	0.0	-8.4	-0.1	1.7	·
CC1(c2ccccc2)NC(=O)N(CC(=O)Nc2nnc(C3CC3)s2)C1=O (stereo not drawn)	13.5	-1.7	-0.2	8.4	-0.3	18.0	·
CCOc1cc(/C=N/NC(=O)c2ccncc2)cc(Cl)c1OS(C)(=O)=O	·	10.4	-1.1	1.6	-0.1	6.8	·
CCC(=NCCc1c(C)[nH]c2ccc(OC(F)(F)F)cc12)C1=C(O)CC(c2ccccc2)CC1=O (stereo not drawn)	51.2*	10.9	0.6	3.1	-2.1	-11.2	72.0*
CCOc1c(Cl)cc(/C=C/C(=O)N(CC)CC(=O)NCc2cccs2)cc1OC	59.1*	10.4	-0.4	6.0	-1.5	-4.4	42.6*
Cc1cc(=O)oc2c(C)c(OC(=O)c3ccco3)ccc12	1.3	4.5	0.2	-35.1	0.0	44.5	·
CCNc1c([N+](=O)[O-])ncn1C	·	24.8	-1.3	-15.4	-0.7	9.4	·
COc1c(C)cc(C(O)c2ncc(-c3ccccc3F)[nH]2)cc1C (stereo not drawn)	-7.0	14.5	-0.3	·	·	-11.9	·
CC(C)(C)c1cc(NC(=O)C2(C)CCN2C(=O)C2(c3ccccc3)CCCC2)no1 (stereo not drawn)	52.9*	4.2	-0.5	·	·	-22.8	39.5
COc1ccc(NC(=O)CN(c2ccc(OC)cc2)S(=O)(=O)c2c(C)nn(C)c2C)cc1	·	0.9	-0.3	6.9	-3.1	17.9	·
CCCCCc1cc(=O)oc2c(C(CCN(CC)CC)c3ccc(N(C)C)cc3)c(OC)cc(OC)c12 (stereo not drawn)	71.9*	1.6	-6.1	-9.2	-1.1	-22.4	60.5*
Cc1[nH]c2ccccc2c1/C=N/Nc1nc(Nc2ccc(F)cc2)nc(N2CCOCC2)n1	75.7*	21.0	0.0	9.5	1.7	8.1	85.8*
N#C/C(=C\Nc1ccc2cn[nH]c2c1)c1nc(-c2ccc(Cl)cc2)cs1	77.6*	24.9	0.7	-1.3	-0.2	-0.9	83.3*
Cc1ccc(NC(=O)c2ccc3c(c2)N(CC(=O)NC(C)C)C(=O)C(C)(C)O3)cc1	·	10.5	-0.1	-1.2	0.8	1.8	·
Cc1ccc(-c2cc3nc(NCCc4ccncc4)n(C)c(=O)c3s2)cc1	41.8	-16.0	-1.5	·	·	-2.6	·
Cc1cccc2c(N=Nc3ccc(S(=O)(=O)Nc4ccc(Cl)cc4)cc3[N+](=O)[O-])c(O)[nH]c12	54.0*	8.0	-0.6	-1.3	0.2	-2.2	51.0*
CCOc1ccccc1NC(=O)N1CCCC1C(=O)Nc1ccc(-n2cnnn2)c(C)c1 (stereo not drawn)	55.9*	2.8	-4.7	-11.5	1.6	-0.3	39.2
CCC(C)(C)C1CCC2(CC1)NC(=O)N(CC(=O)NCCc1ccc(OC)c(OC)c1)C2=O (stereo not drawn)	52.6*	26.7	0.1	-15.6	-1.2	-12.8	50.2*
Cc1ccc(-c2noc(/C=C/c3ccccc3)n2)cc1	·	7.4	3.0	-10.3	3.5	-7.0	·
CN(C)CCCNC(=O)c1cccc(-c2ccc3nncn3c2)c1	1.5	0.2	-0.5	·	·	-6.3	·
NC(Cc1ccc(C(F)(F)F)cc1)c1csc(Nc2nncc3ccccc23)n1 (stereo not drawn)	52.4*	22.0	-3.1	·	·	-12.3	67.8*
C=CCNc1ncnc2c1ncn2[C@H]1CN(Cc2ccc(F)cc2)C[C@@H](CO)O1	11.6	-5.9	-2.7	·	·	4.8	·
COc1ccc2nc(SCC(=O)N3CC(=O)Nc4ccccc43)c(C#N)cc2c1	54.3*	-3.9	-0.3	-18.7	2.1	23.0	39.4
c1cnc2c(-c3ccc4nccn4c3)cccc2c1	3.7	4.5	4.0	·	·	6.4	·
NC(COCc1ccccc1)c1csc(Nc2nncc3ccccc23)n1 (stereo not drawn)	-6.1	1.2	2.3	·	·	4.3	·
O=c1cc(-c2ccccc2F)oc2ccccc12	1.2	-6.8	7.2	2.7	-1.9	2.2	·
CC1=CC(C)(C)N(C(=O)c2ccccc2)c2ccccc21	·	-8.2	2.7	-0.8	-1.1	-7.0	·
O=C1Nc2ccccc2-n2nnnc2C1N1CCN(C(=O)C2CCCO2)CC1 (stereo not drawn)	·	-8.3	·	·	·	·	·

Compound activity: PubChem, Sanford-Burnham Center for Chemical Genomics
